Experimental findings from PubChem BioAssay (NCI) are described below.

The panel holds about 83,000 compounds, 20% with a hit somewhere; the sample as a whole holds those more often.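 Growth was measured after 48 h exposure to one concentration of compound in 96-well plates. Values under 10 count as active.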 Unmarked numbers belong to inactive results. The source made the active and inactive calls.

For one test, the system named is IGROV1 ovarian. The experiment in a line: NCI-60 one-dose screen, 48 h (100 = growth as untreated, 0 = no growth, -100 = all killed). Particulars: 10 µM unless noted.
Regarding `CC1(C)CC[C@]23CC[C@]4(C)[C@H](CC[C@@H]5[C@@]6(C)C/C(=C/c7ccncc7)C(=O)C(C)(C)[C@@H]6CC[C@]54C)[C@H]2[C@H]1OC3`, the growth was 80.5%. `C/C(Cc1ccc(Cl)cc1)=C(\c1ccc(OCCCN(C)C)cc1)c1ccc(OC(=O)Cc2ccccc2)cc1`: the growth is 106%.

Take `COc1ccc(C(=O)/C=C/c2ccc(N3CCCCC3)cc2)cc1OC`: the growth was 95.4%.

As for `O=C1Nc2c(C(=O)O)cccc2/C1=N/c1n[nH]c(=S)s1`, the growth is 83%. `COC(=O)N1CC(Oc2ccccn2)C2CC1c1ccccc1O2` (stereo not drawn): the growth was 120%. As to `CN(CCCNC(=O)Cc1ccc2ccc3cccc4ccc1c2c34)CCCNc1cc(-c2ccc3ccccc3c2)nc2ccccc12`, the growth is -19.4% (active).

Consider `CCOC(=O)C(=Cc1ccc(-c2ccccc2)cc1)C(=O)OCC`, for which the growth is 50.5%. Take `COc1ccc(C(O)c2cc3c(N)c(C(=O)Nc4cccc(Cl)c4C)sc3nc2C)cc1` (stereo not drawn): the growth is 10.7%.

`Oc1ccc(/C=C/c2ccc(O)cc2)cc1`: the growth was 43.9%.

The test system of another test is OVCAR-3 ovarian. Described as above. The settings on record: 10 µM unless noted.
With `CCN(CC)CCN1C(=O)c2cccc3c(/C=C/CN4C(=O)c5cccc6cccc(c56)C4=O)ccc(c23)C1=O`, the growth was 108%. The same measure, in the same setting: to `CCN1CCN(C(=O)[C@]23CC[C@@H](C)[C@H](C)[C@@H]2C2=CC[C@@H]4[C@@]5(C)C/C(=C/c6cccnc6)C(=O)C(C)(C)[C@@H]5CC[C@@]4(C)[C@]2(C)CC3)CC1` belongs 25.9%; to `COc1ccc(C2CC(c3cc(OC)c(OC)c(OC)c3)=NO2)cc1OCCCCOc1cc2c(cc1OC)C(=O)N1CCC[C@H]1C=N2` (stereo partly drawn), 0.847% (active). Take `Cn1c(=O)c2[nH]c(SCC(=O)Nc3ccc(C(=O)/C=C/c4ccccc4Cl)cc3)nc2n(C)c1=O`: the growth was 94.7%.

As for `CC1(C)N=C(N)N=C(N)N1c1cccc(CCc2ccccc2)c1`, the growth is 22.8%.

On to `O=C1c2ccccc2C(=O)c2c1c(C(=O)NCc1ccccc1)c1ccccn21`, for which the growth is 116%.

`CC1C(/C=N/NC(N)=S)C(C#N)(C#N)C1(C#N)C#N` (stereo not drawn): the growth is 107%. For `NS(=O)(=O)c1ccc(-c2cc(-c3nnc(SCC(=O)Nc4ccc(C(=O)/C=C/c5ccc(Cl)cc5)cc4)n3-c3ccccc3)c3ccccc3n2)cc1`, the growth was 101%. Regarding `CC1(C)CC[C@]2(C(=O)N[C@H](CO)Cc3ccccc3)CC[C@]3(C)C(=CC[C@@H]4[C@@]5(C)CCCNC(C)(C)[C@@H]5CC[C@]43C)[C@@H]2C1`, the growth was 97.3%. Still for that read-out and setting: to `CCCCNc1cc(-c2cn[nH]c2-c2cc(C)cc(OC)c2)nc(-c2cccnc2)n1` belongs 98.8%; to `C/C(=N\O)[C@@H]1CC[C@]2(CO)CC[C@]3(C)[C@H](CC[C@@H]4[C@@]5(C)CCCNC(C)(C)[C@@H]5CC[C@]43C)[C@@H]12`, 80.3%; to `CN(C)CCCC1(c2ccc(F)cc2)OCc2cc(-c3cc4ccccc4s3)ccc21` (stereo not drawn), -29.1% (active). As to `C=C(C)[C@@H]1CCC[C@]2(C(=O)O)CC[C@]3(C)[C@@H](CC[C@@H]4[C@@]5(C)C/C(=C/c6ccncc6)C(=O)C(C)(C)[C@@H]5CC[C@]43C)[C@@H]12`, the growth is 11.5%. Still for that read-out and setting: for `C=Cc1cnc(Nc2ccc(OC)cc2)nc1NCCCNC(=O)C1CCC1` the value was 48.2%; for `Cc1ccc(CNc2ccc3nc(CCC(C)C)[nH]c3c2)cc1`, 88.9%; for `O=c1ccc(=O)n(-c2nc(-c3ccc([N+](=O)[O-])cc3)cs2)[nH]1`, 102%. Take `CC(=O)OC(c1ccccc1)C1CCOC1=O` (stereo not drawn): the growth is 102%. Still for that read-out and setting: to `Cc1ccc(-c2csc(N(C(=O)N3CCN(c4cc5c(cc4F)c(=O)c(C(=O)O)cn5C4CC4)CC3)c3ccccc3)n2)cc1` belongs 7.88% (active). For the compound `CCN1CCN(CC(=O)Nc2nc3ccc(NCc4ccc(F)cc4)cc3s2)CC1`, the growth is 99.4%.

Take `CCOC(=O)c1c(C)nc2c(c1N)CC(=O)N2Cc1ccc(OC)cc1`: the growth was 16.4%. On the same count and under the same terms, for `CCNC(=O)Oc1ccc(/C(=C(/C)Cc2ccc(OC)cc2)c2ccc(OCCN3CCCCC3)cc2)cc1` the value was 74.6%; for `C=C(C)[C@@H]1CCC[C@]2(C(=O)N3CCN(C)CC3)CC[C@]3(C)[C@@H](CC[C@@H]4[C@@]5(C)CC/C(=N\NC(=O)c6ccncc6)C(C)(C)[C@@H]5CC[C@]43C)[C@@H]12`, 95.5%. As for `CCCCCCCCCCCCCOC(=O)c1c(C)[nH]c(/C=C2\N=C(c3ccc[nH]3)C=C2OC)c1C`, the growth is 11.3%. The same measure, in the same setting: to `COc1cccc(/C=C/C(=O)c2cccc(Nc3nc(Nc4ccccc4)nc(Nc4ccccc4)n3)c2)c1` belongs 76.6%; to `O=C(C1CCCCC1)[C@@H]1[C@]2(C(=O)NC3CCCCC32)[C@@H]2CCCN2[C@@]12C(=O)NC1CCC(Cl)CC12` (stereo partly drawn), -91.9% [100 µM] (active). The same measure, in the same setting: to `N#C/C(=C\c1ccc(-c2cccc(C(F)(F)F)c2)o1)c1ccccc1` belongs 95.6%; to `COc1cc(C(=O)n2nc(N3CCOCC3)c3cc(-n4cccc4)ccc32)cc(OC)c1OC`, 87.3%.

`COC(=O)c1c2c(c(C)[n+]([O-])c1C)C(=O)C(NCc1ccc(OC)cc1)=CC2=O`: the growth is -18.6% (active). Regarding `CC1=C(CCC(C)NCc2ccc(OCCCN3CCCCC3)cc2)C(C)(C)CCC1` (stereo not drawn), the growth was -70.4% (active). As to `CN1CCN(CCCOc2cccc3nc(Nc4ccc(F)c(F)c4)ccc23)CC1`, the growth was 8.36% (active).

`CC1(C)CC[C@]23CC[C@]4(C)[C@H](CC[C@@H]5[C@@]6(C)C/C(=C/c7ccncc7)C(=O)C(C)(C)[C@@H]6CC[C@]54C)[C@H]2[C@H]1OC3`: the growth is 84.4%. The same measure, in the same setting: to `C/C(Cc1ccc(Cl)cc1)=C(\c1ccc(OCCCN(C)C)cc1)c1ccc(OC(=O)Cc2ccccc2)cc1` belongs 101%; to `COc1ccc(C(=O)/C=C/c2ccc(N3CCCCC3)cc2)cc1OC`, 104%.

With `O=C1Nc2c(C(=O)O)cccc2/C1=N/c1n[nH]c(=S)s1`, the growth is 99.1%. As to `COC(=O)N1CC(Oc2ccccn2)C2CC1c1ccccc1O2` (stereo not drawn), the growth is 110%. Same read-out and setting: for `CN(CCCNC(=O)Cc1ccc2ccc3cccc4ccc1c2c34)CCCNc1cc(-c2ccc3ccccc3c2)nc2ccccc12` the value was -81.5% (active); for `CCOC(=O)C(=Cc1ccc(-c2ccccc2)cc1)C(=O)OCC`, 52.8%; for `COc1ccc(C(O)c2cc3c(N)c(C(=O)Nc4cccc(Cl)c4C)sc3nc2C)cc1` (stereo not drawn), -11% (active). The same measure, in the same setting: for `Oc1ccc(/C=C/c2ccc(O)cc2)cc1` the value was 47.7%.
